# Assay results published in paper PMC5540273 (PLoS ONE, 2017).
# “And” between values parts separate entries of the source, which are not always exact repeats. Equal values may be shown once. Read-outs that look alike come from different tables or passages of the source.
# Assays:
# [1] = test system: PDGFRB; settings: concentration: 1 μM, replicates: in singlicate, n = 1
# [2] = test system: PDPK1; settings: concentration: 1 μM, replicates: in singlicate, n = 1
# [3] = test system: PFTAIRE2; settings: concentration: 1 μM, replicates: in singlicate, n = 1
# [4] = test system: T1, PFTK1; settings: concentration: 1 μM, replicates: in singlicate, n = 1
# T1 construct: gene CDK14
# [5] = test system: PHKG1; settings: concentration: 1 μM, replicates: in singlicate; n = 1
# [6] = test system: PHKG2; settings: concentration: 1 μM, replicates: in singlicate, n = 1
# [7] = test system: PIK3C2B; settings: concentration: 1 μM, replicates: in singlicate, n = 1
# [8] = test system: PIK3C2G; settings: concentration: 1 μM, replicates: in singlicate, n = 1
# [9] = test system: PIK3CA; settings: concentration: 1 μM, replicates: in singlicate; n = 1
# [10] = test system: PIK3CB; settings: concentration: 1 μM, replicates: in singlicate, n = 1
# [11] = test system: PIK3CD; settings: concentration: 1 μM, replicates: in singlicate, n = 1
# [12] = test system: PIK3CG; settings: concentration: 1 μM, replicates: in singlicate, n = 1
# [13] = test system: T2, PIK4CB; settings: concentration: 1 μM, replicates: in singlicate, n = 1
# T2 construct: gene PI4KB
# [14] = test system: PIKFYVE; settings: concentration: 1 μM, replicates: in singlicate, n = 1
# [15] = test system: PIM1; settings: concentration: 1 μM, replicates: in singlicate, n = 1
# [16] = test system: PIM2; settings: concentration: 1 μM, replicates: in singlicate, n = 1
# [17] = test system: PIM3; settings: concentration: 1 μM, replicates: in singlicate; n = 1
# [18] = test system: PIP5K1A; settings: concentration: 1 μM, replicates: in singlicate; n = 1
# [19] = test system: PIP5K1C; settings: concentration: 1 μM, replicates: in singlicate, n = 1
# [20] = test system: PIP5K2B; settings: concentration: 1 μM, replicates: in singlicate; n = 1
# 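Also: KINOMEscan kinase panel screen.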
structure (smiles),measurement,setting,value
O=C(Nc1ccccc1)Nc1ccc(Oc2ccc3nccn3n2)cc1,%Inh,[1],99%
same,%Inh,[2],0%
same,%Inh,[3],0%
same,%Inh,[4],0%
same,%Inh,[5],0%
same,%Inh,[6],5%
same,%Inh,[7],0%
same,%Inh,[8],0%
same,%Inh,[9],0%
same,%Inh,[10],0%
same,%Inh,[11],0%
same,%Inh,[12],0%
same,%Inh,[13],0%
same,%Inh,[14],5%
same,%Inh,[15],0%
same,%Inh,[16],6%
same,%Inh,[17],0%
same,%Inh,[18],4%
same,%Inh,[19],25%
same,%Inh,[20],7%
CCCc1ccc(S(=O)(=O)NC2CCN(c3ccnc(Nc4ccc(OC)cc4)n3)C2)cc1 (stereo not shown) [GSK1379737],%Inh,[1],51%
same,%Inh,[2],0%
same,%Inh,[3],5%
same,%Inh,[4],0%
same,%Inh,[5],0%
same,%Inh,[6],0%
same,%Inh,[7],0%
same,%Inh,[8],0%
same,%Inh,[9],0%
same,%Inh,[10],0%
same,%Inh,[11],0%
same,%Inh,[12],0%
same,%Inh,[13],0%
same,%Inh,[14],0%
same,%Inh,[15],0%
same,%Inh,[16],0%
same,%Inh,[17],0%
same,%Inh,[18],52%
same,%Inh,[19],56%
same,%Inh,[20],22%
COc1ccc(NC(=O)c2ccc(-c3cc(-c4nnc(C)o4)ccc3C)cc2)cc1 [GW595885],%Inh,[1],47%
same,%Inh,[2],0%
same,%Inh,[3],0%
same,%Inh,[4],5%
same,%Inh,[5],3%
same,%Inh,[6],0%
same,%Inh,[7],0%
same,%Inh,[8],0%
same,%Inh,[9],0%
same,%Inh,[10],0%
same,%Inh,[11],0%
same,%Inh,[12],0%
same,%Inh,[13],0%
same,%Inh,[14],13%
same,%Inh,[15],0%
same,%Inh,[16],0%
same,%Inh,[17],0%
same,%Inh,[18],7%
same,%Inh,[19],1%
same,%Inh,[20],10%
CCc1nc(-c2cccc(N(C)S(=O)(=O)c3ccccc3)c2)c(-c2ccnc(Nc3ccc(N4CCN(C(C)=O)CC4)nc3)n2)s1 [GSK1645895],%Inh,[1],32%
same,%Inh,[2],0%
same,%Inh,[3],25%
same,%Inh,[4],20%
same,%Inh,[5],0%
same,%Inh,[6],0%
same,%Inh,[7],0%
same,%Inh,[8],0%
same,%Inh,[9],0%
same,%Inh,[10],0%
same,%Inh,[11],0%
same,%Inh,[12],4%
same,%Inh,[13],10%
same,%Inh,[14],0%
same,%Inh,[15],17%
same,%Inh,[16],0%
same,%Inh,[17],11%
same,%Inh,[18],0%
same,%Inh,[19],0%
same,%Inh,[20],0%
COc1ccc(-c2nc3n(c2-c2ccncc2)CCC3)cc1 [SKF-104493],%Inh,[1]; 1 µM,5% and 23%
same,%Inh,[2]; 1 µM,21% and 0%
same,%Inh,[3]; 1 µM,29% and 9%
same,%Inh,[4]; 1 µM,0% and 34%
same,%Inh,[5],0%
same,%Inh,[6]; 1 µM,0% and 20%
same,%Inh,[7]; 1 µM,13% and 0%
same,%Inh,[8]; 1 µM,19% and 0%
same,%Inh,[9],0%
same,%Inh,[10]; 1 µM,19% and 0%
same,%Inh,[11]; 1 µM,5% and 25%
same,%Inh,[12]; 1 µM,11% and 1%
same,%Inh,[13]; 1 µM,0% and 10%
same,%Inh,[14]; 1 µM,11% and 0%
same,%Inh,[15]; 1 µM,0% and 50%
same,%Inh,[16]; 1 µM,2% and 0%
same,%Inh,[17],0%
same,%Inh,[18],27%
same,%Inh,[19]; 1 µM,25% and 5%
same,%Inh,[20],0%
Clc1cccc(-c2nc(Nc3ccncc3)c3ccccc3n2)c1 [GW873004],%Inh,[1],12%
same,%Inh,[2],4%
same,%Inh,[3],0%
same,%Inh,[4],0%
same,%Inh,[5],0%
same,%Inh,[6],0%
same,%Inh,[7],0%
same,%Inh,[8],0%
same,%Inh,[9],0%
same,%Inh,[10],0%
same,%Inh,[11],0%
same,%Inh,[12],0%
same,%Inh,[13],0%
same,%Inh,[14],61%
same,%Inh,[15],4%
same,%Inh,[16],11%
same,%Inh,[17],0%
same,%Inh,[18],22%
same,%Inh,[19],33%
same,%Inh,[20],0%
Cc1cccc(-c2nc(Nc3ccc4[nH]nnc4c3)c3ccccc3n2)n1 [GW867587],%Inh,[1],0%
same,%Inh,[2],0%
same,%Inh,[3],0%
same,%Inh,[4],0%
same,%Inh,[5],0%
same,%Inh,[6],0%
same,%Inh,[7],0%
same,%Inh,[8],0%
same,%Inh,[9],0%
same,%Inh,[10],0%
same,%Inh,[11],0%
same,%Inh,[12],0%
same,%Inh,[13],0%
same,%Inh,[14],13%
same,%Inh,[15],17%
same,%Inh,[16],0%
same,%Inh,[17],2%
same,%Inh,[18],27%
same,%Inh,[19],0%
same,%Inh,[20],0%
Clc1ccc(-c2cc(-c3c[nH]nc3-c3ccccn3)ccn2)cc1 [GW681251],%Inh,[1],62%
same,%Inh,[2],0%
same,%Inh,[3],1%
same,%Inh,[4],0%
same,%Inh,[5],0%
same,%Inh,[6],0%
same,%Inh,[7],0%
same,%Inh,[8],0%
same,%Inh,[9],0%
same,%Inh,[10],0%
same,%Inh,[11],0%
same,%Inh,[12],0%
same,%Inh,[13],4%
same,%Inh,[14],0%
same,%Inh,[15],0%
same,%Inh,[16],30%
same,%Inh,[17],0%
same,%Inh,[18],16%
same,%Inh,[19],79%
same,%Inh,[20],22%
CNc1nccc(-c2c(-c3ccc(F)cc3)ncn2C2CCN(C)CC2)n1 [SB-222903],%Inh,[1],17%
same,%Inh,[2],0%
same,%Inh,[3],0%
same,%Inh,[4],0%
same,%Inh,[5],0%
same,%Inh,[6],0%
same,%Inh,[7],0%
same,%Inh,[8],0%
same,%Inh,[9],0%
same,%Inh,[10],0%
same,%Inh,[11],0%
same,%Inh,[12],0%
same,%Inh,[13],0%
same,%Inh,[14],9%
same,%Inh,[15],1%
same,%Inh,[16],0%
same,%Inh,[17],0%
same,%Inh,[18],36%
same,%Inh,[19],0%
same,%Inh,[20],0%
Cn1ccc2ncnc(Nc3ccc(Oc4cccc(Cl)c4)c(Cl)c3)c21,%Inh,[1],4%
same,%Inh,[2],22%
same,%Inh,[3],24%
same,%Inh,[4],0%
same,%Inh,[5],0%
same,%Inh,[6],10%
same,%Inh,[7],0%
same,%Inh,[8],28%
same,%Inh,[9],10%
same,%Inh,[10],60%
same,%Inh,[11],8%
same,%Inh,[12],8%
same,%Inh,[13],0%
same,%Inh,[14],0%
same,%Inh,[15],8%
same,%Inh,[16],17%
same,%Inh,[17],22%
same,%Inh,[18],0%
same,%Inh,[19],0%
same,%Inh,[20],54%
Cl.O=S(=O)(c1cccc(F)c1)c1ccc(Nc2ncnc3cc(Br)sc23)cc1Cl [GSK306886],%Inh,[1],46%
same,%Inh,[2],0%
same,%Inh,[3],24%
same,%Inh,[4],21%
same,%Inh,[5],0%
same,%Inh,[6],0%
same,%Inh,[7],28%
same,%Inh,[8],0%
same,%Inh,[9],0%
same,%Inh,[10],0%
same,%Inh,[11],21%
same,%Inh,[12],5%
same,%Inh,[13],6%
same,%Inh,[14],0%
same,%Inh,[15],14%
same,%Inh,[16],0%
same,%Inh,[17],0%
same,%Inh,[18],9%
same,%Inh,[19],70%
same,%Inh,[20],3%
